Reference: PubChem BioAssay
Active and inactive are the calls of the source.

Columns and labels:
[1] = molecular target: Albumin (Bos taurus) (UniProt P02769); assay: bovine serum albumin binders on microarray, profiling panel, artefact control for SMM control protein annotation, biochemical, small-molecule microarray, Alexa647 label, 635/667 nm fluorescence (AID 1118); conditions: BSA-A647 binding, fluorescence 635 nm, higher = more signal;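 also: score merges 667 nm emission intensity and signal-to-noise per printed compound spot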
[2] = small-molecule microarray binders of probe aXIP, primary screen, biochemical, NeuroSMM set, 635/667 nm fluorescence (AID 1119); conditions: higher = more signal, called active from +8 up or from −8 down;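 also: probe is the protein aXip251-270 applied at 1 µg/mL to compound-printed slides; binding of probe to printed compounds measured as 667 nm fluorescence plus signal to noise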
[3] = small-molecule binders of probe aNOTCH3, primary screen, biochemical, small-molecule microarray, 635/667 nm fluorescence (AID 1120); conditions: higher = more signal;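 also: probe is a biotin-tagged antibody raised against NOTCH3 rather than NOTCH3 protein; score merges spot fluorescence near 667 nm with spot signal to noise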
[4] = small-molecule binders of probe aNOTCH2, primary screen, biochemical, small-molecule microarray, 635/667 nm fluorescence (AID 1121); conditions: higher = more signal;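 also: score merges feature fluorescence read at 667 nm with its signal to noise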
[5] = molecular target: Carbonic anhydrase 2 (Homo sapiens) (UniProt P00918); assay: CAII small-molecule binders, profiling panel, biochemical, small-molecule microarray, Alexa647-labelled CAII (AID 1122); conditions: CAII-A647 binding fluorescence, higher = more signal
[6] = COS7 lysate on small-molecule microarray, probe aHis, 635 nm (AID 1123); conditions: COS7 cell lysate, fluorescence, higher = more signal;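 also: z-score combines 667nm fluorescence intensity with signal-to-noise per printed compound spot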
[7] = compound binding in COS7 lysate, probe aLAP1, primary screen, cell lysate, small-molecule microarray (AID 1124); conditions: probe aLAP1, fluorescence, higher = more signal;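 also: lysate comes from COS7 cells expressing LAP1 and is applied at 0.3 µg/mL; score merges spot fluorescence near 667 nm with signal-to-noise over triplicate slides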
[8] = system: Sam68 (KHDRBS1); assay: Sam68 small-molecule binders, primary screen, biochemical, small-molecule microarray, 635 nm fluorescence (AID 1125); conditions: small-molecule microarray binding, higher = more signal;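 also: score merges 667 nm channel intensity with signal to noise over triplicate slides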
[9] = system: Chordin-like protein 2 (CHRDL2); assay: CHRDL2 small-molecule binders, primary screen, biochemical, small-molecule microarray, 635 nm fluorescence (AID 1126); conditions: small-molecule microarray binding, fluorescence 635 nm; higher = more signal;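 also: printed compound slides probed with Chrdl2 protein at 4 µg/mL for 1 h at 4 C; score merges 667 nm emission intensity with signal to noise over three replicate slides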
[10] = molecular target: Concanavalin-A (Canavalia ensiformis) (UniProt P02866); assay: ConA small-molecule binders, primary screen, artefact control for SMM control protein annotation, biochemical, small-molecule microarray, Alexa647 label, 635 nm (AID 1127); conditions: ConA-A647 binding fluorescence, higher = more signal;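 also: z combines 667 nm emission intensity with signal-to-noise across three replicate slides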
[11] = anti-His antibody binders, primary screen, artefact control for SMM control protein annotation, biochemical, small-molecule microarray, 635 nm fluorescence (AID 1128); conditions: anti-His Alexa647 antibody binding, higher = more signal;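 also: score merges feature fluorescence with signal-to-noise for each printed compound spot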
[12] = system: Human papillomavirus type 1a E7 protein (residues 1-88); assay: HPV1a E7 small-molecule binders, primary screen, biochemical, small-molecule microarray, residues 1-88, 635 nm (AID 1129); conditions: small-molecule microarray binding, fluorescence 635 nm; higher = more signal
[13] = molecular target: Focal adhesion kinase 1 (Homo sapiens) (UniProt Q05397); assay: small-molecule microarray binders of FAK, primary screen, biochemical, 635/667 nm fluorescence, BSA, DTT (AID 1130); conditions: PTK2 binding, 635 nm fluorescence, higher = more signal;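 also: composite of spot emission at 667 nm and signal to noise over triplicate slides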
[14] = system: Fibrinogen (Alexa647-labelled); assay: fibrinogen binders on compound microarrays, profiling panel, artefact control for SMM control-protein annotation, biochemical, small-molecule microarray, 635/667 nm fluorescence (AID 1131); conditions: fibrinogen-A647 binding fluorescence, higher = more signal;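 also: z-score merges 667 nm fluorescence with per-spot signal-to-noise over triplicate slides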
[15] = molecular target: Follistatin (Homo sapiens) (UniProt P19883); assay: follistatin binders on small-molecule microarrays, primary screen, biochemical, small-molecule microarray, 635/667 nm fluorescence (AID 1132); conditions: FST binding, 635 nm fluorescence, higher = more signal
[16] = molecular target: Fibroblast growth factor 2 (Homo sapiens) (UniProt P09038); assay: FGF2 binders on small-molecule microarrays, primary screen, biochemical, small-molecule microarray, 635/667 nm fluorescence (AID 1133); conditions: small-molecule microarray binding, FGF2, fluorescence 635/667; higher = more signal
[17] = mitochondrial membrane potential change in A549 cells, profiling panel, cell-based, JC-1 fluorescence, basal, 24 h, 100 nL (AID 1138); conditions: higher = more signal;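 also: A549 lung adenocarcinoma cells under basal conditions with no added stimulus; test concentration not given here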
[18] = system: Lefty1; assay: Lefty1 binders on small-molecule microarrays, primary screen, biochemical, small-molecule microarray, 635/667 nm fluorescence (AID 1139); conditions: small-molecule microarray binding, fluorescence 635/667; higher = more signal
[19] = system: wheat germ agglutinin (Triticum aestivum), Alexa647-labelled; assay: wheat germ agglutinin binders on compound microarrays, profiling panel, artefact control for SMM control-protein annotation, biochemical, small-molecule microarray, 635/667 nm fluorescence (AID 1140); conditions: WGA-A647 binding, 635 nm fluorescence, higher = more signal;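 also: score merges 667 nm feature emission with signal to noise over triplicate slides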
[20] = molecular target: Luciferin 4-monooxygenase (Photinus pyralis) (UniProt P08659); assay: firefly luciferase enzyme inhibitors, primary screen, biochemical, luminescence, purified enzyme, 2006 set (AID 1141); conditions: SteadyGlo luminescence, 30 min, higher = more signal, called active from +8 up or from −8 down;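 also: cell-free assay with purified firefly luciferase at 100 ng per well in PBS; test concentration not given here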
Luciferin 4-monooxygenase (Photinus pyralis), sequence (P08659 whole entry, looked up): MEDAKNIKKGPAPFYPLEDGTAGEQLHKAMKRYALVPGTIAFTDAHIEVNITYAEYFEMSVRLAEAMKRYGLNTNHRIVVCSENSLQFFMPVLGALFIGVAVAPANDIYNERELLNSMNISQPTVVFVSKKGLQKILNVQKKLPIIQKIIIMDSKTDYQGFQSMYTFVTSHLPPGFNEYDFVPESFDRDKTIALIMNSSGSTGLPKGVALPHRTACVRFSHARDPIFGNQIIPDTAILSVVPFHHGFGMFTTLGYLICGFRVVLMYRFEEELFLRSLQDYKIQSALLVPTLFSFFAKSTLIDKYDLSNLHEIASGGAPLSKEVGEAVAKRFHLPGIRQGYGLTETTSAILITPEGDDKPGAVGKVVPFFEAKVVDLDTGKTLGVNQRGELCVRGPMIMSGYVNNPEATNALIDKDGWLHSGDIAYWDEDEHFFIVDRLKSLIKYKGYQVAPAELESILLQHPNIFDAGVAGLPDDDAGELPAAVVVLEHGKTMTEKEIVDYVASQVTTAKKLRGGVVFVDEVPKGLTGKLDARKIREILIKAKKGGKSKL

Fibroblast growth factor 2 (Homo sapiens), sequence (P09038 whole entry, looked up): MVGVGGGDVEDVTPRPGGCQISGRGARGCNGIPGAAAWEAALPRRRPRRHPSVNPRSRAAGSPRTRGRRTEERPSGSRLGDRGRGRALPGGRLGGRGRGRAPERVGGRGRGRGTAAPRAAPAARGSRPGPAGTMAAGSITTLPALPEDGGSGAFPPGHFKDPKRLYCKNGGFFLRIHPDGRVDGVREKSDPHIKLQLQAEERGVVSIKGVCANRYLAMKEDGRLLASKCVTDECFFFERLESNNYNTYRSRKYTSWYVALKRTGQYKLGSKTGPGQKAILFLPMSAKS
Albumin (Bos taurus), sequence (P02769 whole entry, looked up): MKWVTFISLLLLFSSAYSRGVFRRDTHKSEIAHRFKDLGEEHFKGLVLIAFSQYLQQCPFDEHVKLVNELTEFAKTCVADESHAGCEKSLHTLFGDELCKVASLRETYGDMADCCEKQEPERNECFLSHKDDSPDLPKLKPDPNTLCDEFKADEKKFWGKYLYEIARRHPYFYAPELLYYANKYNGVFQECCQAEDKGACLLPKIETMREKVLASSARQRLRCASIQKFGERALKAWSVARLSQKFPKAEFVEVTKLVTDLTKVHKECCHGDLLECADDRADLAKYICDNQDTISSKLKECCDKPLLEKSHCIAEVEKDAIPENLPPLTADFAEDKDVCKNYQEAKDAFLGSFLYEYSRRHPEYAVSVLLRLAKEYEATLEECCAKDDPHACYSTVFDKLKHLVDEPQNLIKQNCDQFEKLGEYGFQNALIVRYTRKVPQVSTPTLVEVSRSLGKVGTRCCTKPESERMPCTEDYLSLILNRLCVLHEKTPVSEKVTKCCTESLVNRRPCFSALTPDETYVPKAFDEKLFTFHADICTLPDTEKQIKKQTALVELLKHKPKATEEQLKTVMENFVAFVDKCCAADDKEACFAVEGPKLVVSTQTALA
Focal adhesion kinase 1 (Homo sapiens), sequence (Q05397 whole entry, looked up): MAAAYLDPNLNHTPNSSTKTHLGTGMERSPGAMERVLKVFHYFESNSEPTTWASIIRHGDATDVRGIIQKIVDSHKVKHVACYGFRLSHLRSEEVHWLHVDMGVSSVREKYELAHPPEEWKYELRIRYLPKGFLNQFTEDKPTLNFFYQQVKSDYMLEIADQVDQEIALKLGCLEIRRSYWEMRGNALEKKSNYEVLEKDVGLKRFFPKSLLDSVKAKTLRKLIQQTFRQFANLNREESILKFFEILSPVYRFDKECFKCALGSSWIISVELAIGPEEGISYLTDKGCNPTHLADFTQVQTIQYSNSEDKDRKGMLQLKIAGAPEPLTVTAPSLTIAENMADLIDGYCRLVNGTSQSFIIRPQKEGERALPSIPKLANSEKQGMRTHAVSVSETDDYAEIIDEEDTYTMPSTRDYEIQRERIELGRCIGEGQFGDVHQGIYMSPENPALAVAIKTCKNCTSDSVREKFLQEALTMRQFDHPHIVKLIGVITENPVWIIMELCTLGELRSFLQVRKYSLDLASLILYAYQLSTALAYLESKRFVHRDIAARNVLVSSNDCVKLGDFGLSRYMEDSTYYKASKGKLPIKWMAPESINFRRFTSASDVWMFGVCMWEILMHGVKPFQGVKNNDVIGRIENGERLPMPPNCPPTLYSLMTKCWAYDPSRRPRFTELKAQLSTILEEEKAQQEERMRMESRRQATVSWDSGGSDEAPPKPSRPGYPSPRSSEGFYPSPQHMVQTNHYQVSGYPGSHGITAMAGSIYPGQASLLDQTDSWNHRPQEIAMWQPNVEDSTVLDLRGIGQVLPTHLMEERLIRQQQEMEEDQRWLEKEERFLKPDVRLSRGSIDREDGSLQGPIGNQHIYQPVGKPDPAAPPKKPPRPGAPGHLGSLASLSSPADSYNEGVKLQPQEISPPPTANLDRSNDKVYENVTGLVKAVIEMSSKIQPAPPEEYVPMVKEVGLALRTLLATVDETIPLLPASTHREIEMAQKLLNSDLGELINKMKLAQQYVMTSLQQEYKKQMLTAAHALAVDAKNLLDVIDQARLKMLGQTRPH
Concanavalin-A (Canavalia ensiformis), sequence (P02866 whole entry, looked up): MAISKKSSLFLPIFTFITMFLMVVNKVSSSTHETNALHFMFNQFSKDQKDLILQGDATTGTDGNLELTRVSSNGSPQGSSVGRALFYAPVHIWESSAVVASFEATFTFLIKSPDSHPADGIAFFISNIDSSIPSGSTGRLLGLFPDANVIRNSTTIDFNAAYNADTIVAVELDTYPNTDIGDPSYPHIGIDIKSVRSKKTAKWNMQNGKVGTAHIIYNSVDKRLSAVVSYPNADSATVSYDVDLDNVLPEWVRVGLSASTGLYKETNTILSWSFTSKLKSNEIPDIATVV
Follistatin (Homo sapiens), sequence (P19883 whole entry, looked up): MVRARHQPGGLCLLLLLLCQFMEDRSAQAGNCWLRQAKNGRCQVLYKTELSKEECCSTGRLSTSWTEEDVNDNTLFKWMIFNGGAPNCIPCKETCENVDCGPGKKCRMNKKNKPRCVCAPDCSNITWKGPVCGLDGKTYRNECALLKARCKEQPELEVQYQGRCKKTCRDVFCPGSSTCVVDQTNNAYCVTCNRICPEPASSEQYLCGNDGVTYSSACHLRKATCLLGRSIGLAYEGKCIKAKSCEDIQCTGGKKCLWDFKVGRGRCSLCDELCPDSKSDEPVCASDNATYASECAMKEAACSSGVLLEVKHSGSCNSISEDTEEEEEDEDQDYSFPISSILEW

| Structure (SMILES) | composite z-score [1] | composite Z-score [2] | composite z-score [3] | composite z-score [4] | composite z-score [5] | composite z-score [6] | composite z-score [7] | composite z-score [8] | composite z-score [9] | composite z-score [10] | composite z-score [11] | composite z-score [12] | composite z-score [13] | composite z-score [14] | composite z-score [15] | composite z-score [16] | z-score [17] | composite z-score [18] | composite z-score [19] | z-score [20] |
| --- | --- | --- | --- | --- | --- | --- | --- | --- | --- | --- | --- | --- | --- | --- | --- | --- | --- | --- | --- | --- |
| COc1cccc([C@@H]2[C@@H](C)CC[C@H]3C(=O)N4[C@H](c5cccc(OC)c5)[C@@H](C)CC[C@H]4C(=O)N23)c1 | 0.447 | -0.155 (inactive) | 0.0193 | -0.0262 | 0.35 | 0.69 | 1.06 | 0.656 | 0.811 | 0.0858 | 0.584 | 0.276 | -0.175 | 0.817 | 0.614 | 0.428 | 1.55 | 0.418 | 0.248 | -1.78 (inactive) |
| [N-]=[N+]=NCc1ccccc1C[C@@]1(C(=O)O)N=C(c2ccc(OCCCO)cc2)O[C@@H]1c1ccccc1N=[N+]=[N-] | 0.855 | 0.198 (inactive) | 0.328 | -0.0424 | 0.726 | 2.05 | 0.497 | 1.3 | -0.256 | 0.421 | 1.36 | 1.22 | 0.581 | 1.02 | 0.622 | -0.316 | 0.376 | 0.42 | 0.415 | -8.1 (active) |
| CCCC[C@@H]1C[C@H]1[C@@H](NC(=O)c1cccs1)c1ccc(Cl)cc1 | 0.804 | 2.33 (inactive) | -0.201 | -0.0956 | -0.346 | 1.08 | -0.0875 | -0.858 | -1.66 | -0.782 | -0.492 | -1.19 | -0.393 | -1.26 | -1.44 | -1.6 | -0.363 | -1.58 | -0.746 | 0.191 (inactive) |
| COCCCNC(=O)[C@@H]1c2ccccc2C(=O)N(CC23CC4CC(CC(C4)C2)C3)[C@H]1c1ccc(CO)cc1 | -0.507 | 0.309 (inactive) | 0.28 | -0.0232 | 0.449 | 1.34 | 0.334 | 1.27 | -0.0949 | -0.171 | -0.348 | 0.816 | 0.412 | -0.434 | 1.39 | 0.875 | -0.648 | 0.19 | 0.728 | 0.438 (inactive) |
| CO[C@H]1COC(=O)[C@H](C)NC(=O)CC=C[C@@H](C)[C@H](NS(=O)(=O)c2ccc(C)cc2)COC(=O)CC=C[C@@H]1C | -0.524 | 0.0426 (inactive) | -0.152 | -0.146 | 0.651 | -0.616 | -0.177 | -1.03 | 1.41 | -0.206 | -0.0701 | -0.64 | -0.522 | -1.3 | 1.28 | 0.708 | 0.507 | 1.35 | -0.955 | -0.217 (inactive) |
| CN(C)CCCC[C@@H]1NC(=O)[C@@H]2C[C@H](C(=O)NCCCCCNC(=O)CS)[C@H](c3ccc(O)cc3)N2C1=O | 0.885 | 0.0077 (inactive) | 0.0261 | -0.0976 | 0.58 | 1.18 | 0.24 | 0.697 | 1.07 | 1.15 | 1.12 | 1.19 | -0.0662 | 0.946 | 1.52 | 1.65 | 1.3 | 1.65 | 1.23 | -1.11 (inactive) |
| C=C(COC)/C(=C/C[C@@H](OC(=O)c1ccncc1)c1ccc(OCCO)cc1)c1cc(C(=O)OC)ccc1OC | 0.655 | 0.345 (inactive) | 0.0631 | -0.0784 | 0.655 | 1.61 | 0.482 | 1.3 | -0.0659 | 1.06 | 2.06 | 1.21 | 1.21 | 0.791 | 0.59 | 0.334 | 2.2 | 0.716 | 1.3 | -2.22 (inactive) |
| CO[C@H]1COC(=O)[C@H](C)COC(=O)[C@H](Cc2ccccc2)NC(=O)CC=C[C@H]1C | -1.16 | 0.72 (inactive) | 0.62 | 0.087 | -0.612 | -0.826 | 0.266 | -1.02 | 1.53 | -0.994 | -0.384 | -1.55 | 0.195 | -1.04 | 1.42 | 0.807 | 1.71 | 1.16 | -1.5 | -1.14 (inactive) |
| CO[C@]12C=C(Br)[C@@H](C[C@@H]1c1ccccc1)[C@@]1(CO1)C2=O | 0.139 | -0.0467 (inactive) | 0.0773 | -0.11 | 0.143 | -0.245 | -0.0571 | 0.0999 | 0.77 | 0.0193 | -0.22 | -0.0095 | -0.259 | -0.0226 | 0.931 | 0.6 | 0.704 | 0.41 | -0.297 | -0.876 (inactive) |
| O=C(NCC(O)CO)[C@]1(Cc2ccccc2)N=C(c2ccc(OCCCO)cc2)O[C@@H]1c1ccccc1 (stereo not given in full) | 0.974 | 0.749 (inactive) | 0.101 | 0.257 | 0.366 | 3.43 | 0.634 | 1.03 | -1.93 | 0.922 | 0.713 | 0.98 | 0.774 | 0.601 | 0.585 | -0.836 | 0.571 | -1.42 | 1.27 | -1.37 (inactive) |
| COCCOC(=O)N1C(=O)[C@@]2(c3cc(C#CCNC(N)=O)ccc31)[C@H](C(=O)N1CCCCCCC1)[C@H]1C(=O)O[C@H](c3ccccc3)[C@H](c3ccccc3)N1[C@@H]2c1ccccc1OCCO | 0.328 | 1.01 (inactive) | 0.555 | 0.0231 | 0.171 | 0.963 | 0.417 | 1.14 | 0.573 | 1.08 | 0.455 | 1.14 | 0.784 | 0.47 | 1.33 | 0.385 | -0.751 | 1.21 | 0.835 | -0.201 (inactive) |
